This note sets out measurements from PubChem BioAssay AID504884 (Broad Institute, 2011).

About 230 (0.064%) of roughly 360,000 compounds were called active. For the sample, actives were picked, then their nearest neighbours and some compounds at random. Unmarked numbers belong to inactive results. Cut-off read from the data, not from the text of the source: active = activity above about 50% (passing the limit was not always enough); inconclusive = no clear call, values can overlap the other calls.

The assay relates to DNA topoisomerase I (Yersinia pestis CO92). Description: Yersinia pestis topoisomerase I inhibitors, primary screen, biochemical, cleavage product accumulation, plate reader, single point (AID 504884). The following applies: Y. pestis Topo-I cleavage product accumulation, at 10 µM, stronger effect = higher value.
For `CC(=O)c1nn(-c2ccc(C)cc2)cc1C(=O)c1cccc(Br)c1`, the activity is 8.28%.
Under `O=S(=O)(Nc1ccc(Cl)cn1)c1cnc(Cl)c(Br)c1` stands 2.02%; under `CCc1ccc(OCC(O)CN2CCN(CCO)CC2)cc1` (stereo unspecified), 5.47%; under `COc1cccc(N(CC(=O)NCCSc2ccccn2)S(C)(=O)=O)c1`, -7.24%.
Under `COCC(C)n1c(C)cc(C(=O)COc2ccc(C)nc2[N+](=O)[O-])c1C` (stereo unspecified) stands 8.7%; under `CC1CN(/C=C/C(=O)C(F)(F)F)CC(C)O1` (stereo unspecified), 5.75%; under `Cc1cc(C)nc(/N=C2\NC(=O)CC(C(=O)O)N2c2ccc(Cl)cc2Cl)n1` (stereo unspecified), -1.83%.
Under `Cc1nc2c(ncn2-c2ccccc2)c(=O)n1NC(=O)CN1CCCC1` stands -2.1%; under `CCOc1ccccc1OCC(=O)Nc1ccccc1C(=O)NC1CC1`, -3.16%.
With `Cc1ccc2c(C)c(C(=O)N3CCC(N4CCC(C(=O)NC5CC5)CC4)CC3)oc2c1`, the activity is -3.85%.
Under `Cc1nc(-c2ccc(F)cc2)c(CC(=O)N(C)CC(=O)Nc2c(C)cccc2C)s1` stands 0.373%; under `CCOC(=O)C1CCN(S(=O)(=O)c2ccc3c(c2)N(C)C(=O)CC(=O)N3C)CC1`, -0.905%; under `CC(C)Oc1ccc(CN2CCC2(C)C(=O)NCc2ccc(C(F)(F)F)cc2)cc1` (stereo unspecified), 15.8%.
Regarding `CCCCCN(C(=O)CCC(=O)OCCOc1ccc(OC)cc1)c1c(N)n(CCCC)c(=O)[nH]c1=O`, the activity was 20.2%.
The same measure for `CCN1CCc2nc(NC(=O)c3cc(F)c(F)cc3Cl)sc2C1`: 6.77%.
With `COc1ccccc1-c1n[nH]c2c1[C@H](C)CC[C@H]2C(C)C`, the activity is 29.7%.
Under `COc1cccc2c1OCC(C(=O)NCc1ccc(Cl)cc1Cl)=C2` stands 5.83%.
As for `C=CCN(C(=O)c1cc(C)cc(C)c1)C1(C(=O)Nc2ccccc2)CCN(C(C)C)CC1`, the activity is -1.88%.
The same measure for `CCC1C=C(c2ccccc2)C=CN=C1N(CC)CC` (stereo unspecified): 0.893%.
For `CCOC(=O)C(C)Oc1cccc2c(=O)n(CC(=O)N3CCc4ccccc43)ccc12` (stereo unspecified), the activity was -0.583%.
Under `Cc1ccc(CCNC(=O)C2CCN(S(=O)(=O)N3CCCC3)CC2)cc1` stands 0.896%; under `COc1ccc2c(c1)CCc1cn3ncc(C#N)c3nc1-2`, 5.21%; under `Fc1ccc2cnc(-c3ccccc3)cc2c1`, 5.85%.
For the compound `Cc1cnc(C(=O)OCc2c(C)cc(C(C)(C)C)cc2C)cn1`, the activity was 33.4%.
The same measure for `c1cc2c(cc1C1OCC3C(c4ccc5c(c4)OCO5)OCC13)OCO2` (stereo unspecified): 21.1%; for `CC(=O)c1ccccc1OCc1ccc(C(=O)c2ccccc2)cc1`: 55.1% (active); for `Cc1cc(SCC(=O)NCCN2C(=O)CSC2=O)nc2ccccc12`: 2.72%.
The same measure for `COc1ccc(CCNC(=O)C(=O)NCC2CCNCC2)cc1OC`: 0.788%; for `CC1(c2ccc3ccccc3c2)NC(=O)NC1=O` (stereo unspecified): 0.131%; for `O=C(NC1CCC(O)CC1)c1ccccc1OCc1ccc(F)cc1` (stereo unspecified): 1.15%.
The same measure for `COc1ccc(CNCCCNCc2ccc(OC)c(OC)c2)cc1OC`: 2.69%; for `CN(C)c1ccc(C(=S)N2CCN(C(=S)Nc3ccc(Cl)cc3)CC2)cc1`: 3.46%.
For the compound `CC(C)CCNC(=O)C(C)N(C(=O)Cn1nnc(-c2ccc(F)cc2)n1)C1CCCC1` (stereo unspecified), the activity was 21.2%.
Under `CCOC(=O)Cn1c(=O)n(Cc2ccc(OC)cc2)c(=O)c2cccnc21` stands 9.56%; under `Cc1ccccc1-n1nnnc1SCCCC(=O)c1ccc(F)cc1`, 21.7%.
In the case of `Cc1cccc(OP(=O)(Oc2cccc(C)c2)OC(c2ccccc2)C(F)(F)F)c1` (stereo unspecified), the activity is 60.4% (active).
`O=C(CSc1nc2cc3c(cc2c(=O)n1CCC1=CCCCC1)OCO3)NCc1ccco1`: the activity was -0.243%.
The same measure for `COc1ccc(CN(C)C(=O)CC(c2ccccc2)c2ccccc2)cc1`: 51.6% (active); for `Cc1cc(C(=O)O)c(S(C)(=O)=O)s1`: -6.33%; for `COCCCNC(=O)C1CC(=O)N(CCc2ccc(F)cc2)C1` (stereo unspecified): -2.65%.
Under `CCCCn1c(N)c(N(CCOC)C(=O)COc2c(C)cccc2C)c(=O)[nH]c1=O` stands -2.82%.
The same measure for `CCOc1ccc(NC(=O)CCC(=O)NNC(=O)NC2CCCCC2)cc1`: -4.6%.
`CCOC(=O)/C=C/C(=O)OCC(=O)NC(c1ccccc1)c1ccccc1`: the activity is 7.5%.
For the compound `COc1ccc(OC)c(CN2CCN(C(=O)CNC(=O)c3cc(C)cc(C)c3)CC2)c1`, the activity is 9.4%.
Under `CN(Cc1ccc(F)cc1)C(=O)COc1ccc2ccccc2c1` stands 27.3%.
The same measure for `O=C(C[n+]1cc(-c2ccc(Cl)c(Cl)c2)n2c1CCC2)c1cccs1`: 5.58%.
Under `CN(CC(=O)N1CCN(c2ccccc2)CC1)S(=O)(=O)c1cccs1` stands 3.69%; under `CCOC(=O)c1cn(Cc2cccc(C)c2)nn1`, -1.57%.
Regarding `CN(C)C(=O)N=NC(=O)N(C)C`, the activity is -8.5%.
The same measure for `CCCCCn1c(SCCC(C)C)nc2c1c(=O)[nH]c(=O)n2C`: 112% (active); for `CCCCNC1(C#N)CCN(Cc2ccccc2)CC1`: -6.77%; for `CC=CCn1c(SCCCc2ccccc2)nc2c1c(=O)[nH]c(=O)n2C`: 14.6%.
As to `N#Cc1ccc(/C=C2\CCn3c2nc2cc(C(=O)O)ccc2c3=O)cc1`, the activity was 5.43%.
Under `Cc1cc(OCC(=O)NCC(O)c2ccccc2)c2c(C)c(C)c(=O)oc2c1` (stereo unspecified) stands -1%.
The same measure for `Cc1ccc(OCC(=O)Nc2ccccc2C(=O)NC2CC2)cc1`: -5.78%; for `CSc1ccccc1NC(=O)COC(=O)CCCOc1ccc(C)cc1`: 71.8% (active).
The same measure for `Cc1c(NC(=O)C(C)OC(=O)c2c3c(nc4ccccc24)CCC(C)C3)c(=O)n(-c2ccccc2)n1C` (stereo unspecified): 3.41%.
In the case of `COC(=O)Nc1ccc(S(=O)(=O)N2CCN(CCN3C(=O)C4C5C=CC(C5)C4C3=O)CC2)cc1` (stereo unspecified), the activity was 0.176%.
Under `COc1ccccc1N1CC(C(=O)Nc2nnc(SCC(=O)NC(C)C)s2)CC1=O` (stereo unspecified) stands 6.4%.
Consider `COc1ccc(CN2CCN(C(=O)c3cc(C4CC4)nn3-c3ccccc3)CC2)cc1F`, for which the activity is 29.4%.
Under `O=C(Nc1ccc(S(=O)(=O)N2CCCCC2)cc1)C1CC(=O)N(c2ccc(F)cc2)C1` (stereo unspecified) stands 12.1%; under `Cc1cc2nc(C(F)(F)F)cc(-c3cccs3)n2n1`, -15.7%.
For the compound `O=C1CC[C@H](O)CCN1[C@H](CSc1ccc(Br)cc1)Cc1ccccc1`, the activity was 10.9%.
`CC(C)C(NC(=O)OCc1ccccc1)C(=O)OCC(=O)N1C(C)CCCC1C` (stereo unspecified): the activity was 15.6%.
Turning to `Cc1cccc(OP(=O)(Nc2c(C)n(C)n(-c3ccccc3)c2=O)Oc2cccc(C)c2)c1`, the activity is 25.5%.
Under `COc1ccc(S(=O)(=O)NCC2CCCN(C(=O)c3occc3C)C2)cc1` (stereo unspecified) stands 0.202%; under `CCOC(=O)c1nn(-c2cccc(C)c2)cc1C(=O)c1ccccc1`, 67.3% (active).
Under `COc1ccc(N=C2C=CC(=O)O2)cc1` stands 1.67%; under `O=C(NCC(F)(F)F)Nc1nnc(C(F)(F)F)s1`, 11.4%.
The same measure for `CCN(CCN(C)C)C(=O)c1ccc2nc(C)c(N(C)C(=O)CCc3ccccc3)n2c1`: 0.0305%; for `CCN(C(=O)c1ccc(Br)cc1)c1ccccc1`: 4.1%.
As to `Cc1ccc(C)c(N(CC(=O)NCc2ccco2)C(=O)CCC(=O)Nc2ccccn2)c1`, the activity was 18.9%.
Under `c1ccc2cc(CCCc3cc4ccccc4cn3)ncc2c1` stands 54.9% (active); under `COc1ccc(CN2CCC(n3nccc3NC(=O)CCCc3ccccc3)CC2)cc1C`, 18.3%; under `c1ccc(CC2CCN(c3nc4ccccc4n4cnnc34)CC2)cc1`, 27.5%.
As to `CSc1ccc(S(=O)(=O)N2CCC(C(=O)NCCc3ccccc3)CC2)cc1`, the activity is 3.52%.
Under `CC1(Oc2ccccc2-c2ccno2)CCN(Cc2ccc(-c3ccccc3)o2)C1` (stereo unspecified) stands 24%.
The same measure for `CCC(=O)NC(Nc1cc(C)ccn1)(C(F)(F)F)C(F)(F)F`: -7.52%.
Under `CCc1cc(-c2n[nH]c(=S)n2CC(C)C)cs1` stands 7.56%; under `O=C(/C=C/c1cnc2ccccc2n1)NC1CCCCCC1`, 7.03%.
As to `COC(=O)[C@H]1C[C@H](OC(=O)NCc2ccccc2)[C@@]2(O)CN(S(=O)(=O)c3ccc(C)cc3)CC2[C@H]1C(=O)OC` (stereo partly specified), the activity is 7.34%.
Turning to `CC(OC(=O)c1ccccc1OCc1ccc(Cl)cc1)C(N)=O` (stereo unspecified), the activity was 4.36%.
Under `CCc1ccccc1NC(=S)Nc1cc(OC)c(NC(=O)C(C)C)cc1OC` stands -1.32%; under `N/C(=N\OC(=O)CCn1cccc(C(F)(F)F)c1=O)c1ccc(OC(F)(F)F)cc1`, 0.341%.
Under `O=S(=O)(Nc1ccc2[nH]ncc2c1)c1ccccc1Cl` stands 5.56%.
Under `Cc1ccc2nc(-c3ccc(SCC(=O)Nc4cc(C)on4)nc3)[nH]c2c1` stands 1.96%; under `COCCN(C(=O)CC1CCCCC1)c1c(N)n(CC(C)C)c(=O)[nH]c1=O`, -3.38%; under `O=C(NCc1ccc(F)cc1)c1cc(C2CCCCN2C(=O)c2cccs2)on1` (stereo unspecified), 28.6%.
As to `COc1cc([N+](=O)[O-])ccc1NC(=O)COC(=O)CCOc1ccc(C)cc1`, the activity is -0.7%.
The same measure for `CC1(C)c2[nH]c3ccccc3c2C[C@H]2C(=O)N(N)CC(=O)N21`: -8.39%; for `COc1ccc(N2CC(C)Cn3c2nc2c3c(=O)n(Cc3ccccc3F)c(=O)n2C)c(OC)c1` (stereo unspecified): 14.8%.
